# Compound activity (PubChem BioAssay)
# An excerpt weighted towards active compounds, which were near 4% of everything screened.
# TRHR agonist-1 – qHTS for Small Molecule Agonists and Allosteric Enhancers of Human TRH Receptor: Primary Screen for Agonists | Thyrotropin-releasing hormone receptor (Homo sapiens), P34981 | activation, % at 2 µM | actives 0.18% (n = 360,000) | TRHR cells, calcium flux fluo-8, FDSS agonist mode; in the data active = activation above about 30%; note: 0% is about no effect
#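 Steps: seed TRHR cells overnight; add fluo-8 no-wash Ca dye, RT 30 min–1.5 h; record 10 s baseline; pin-transfer compounds; monitor fluorescence 1 cycle/s for the agonist window. Calcium increases flag candidate agonists.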
# D1 agonist – Allosteric Agonists of the Human D1 Dopamine Receptor: qHTS | D(1A) dopamine receptor (Homo sapiens), P21728 | HEK293 T-REx D1 cells, calcium flux, agonist mode | activation, % at 2 µM | actives 1% (n = 360,000); in the data active = activation above about 30%; note: 0% is about no effect
# Target sequence (P21728 whole entry, looked up): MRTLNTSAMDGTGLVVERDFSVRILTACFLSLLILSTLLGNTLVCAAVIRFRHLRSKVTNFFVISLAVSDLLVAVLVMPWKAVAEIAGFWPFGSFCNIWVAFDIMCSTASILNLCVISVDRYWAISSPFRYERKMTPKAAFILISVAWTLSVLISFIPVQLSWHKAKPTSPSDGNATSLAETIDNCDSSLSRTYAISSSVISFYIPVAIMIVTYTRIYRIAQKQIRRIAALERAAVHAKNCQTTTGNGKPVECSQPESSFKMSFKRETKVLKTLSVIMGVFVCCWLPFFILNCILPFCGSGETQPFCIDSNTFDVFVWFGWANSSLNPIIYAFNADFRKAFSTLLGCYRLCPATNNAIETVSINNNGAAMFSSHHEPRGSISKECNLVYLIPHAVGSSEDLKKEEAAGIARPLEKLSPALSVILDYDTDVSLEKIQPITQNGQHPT
#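 Inducible HEK293 T-REx D1 cells, force-coupled to calcium signalling, were plated at 4000 cells/well with tetracycline and held overnight at 30 C. After no-wash calcium dye loading, compound-evoked calcium rise over 180 s flagged agonists.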
# TRHR enhancer-1 – qHTS for Small Molecule Agonists and Allosteric Enhancers of Human TRH Receptor: Primary Screen for Enhancers | Thyrotropin-releasing hormone receptor (Homo sapiens), P34981 | TRHR cells, fluo-8 calcium fluorescence, EC20 TRH enhancement | enhancement, % at 2 µM | actives 0.66% (n = 360,000) | AID 493056, 2011; in the data active = enhancement above about 30%; note: 0% is about no effect
#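 TRHR-expressing cells loaded with fluo-8 calcium dye were read kinetically (ex 480/em 530) during compound addition, then stimulated with an EC20 of TRH (10 nM final). Enhancement of the Gq-mediated intracellular calcium response was scored.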
# GRP78 ERSR act – qHTS for Inducers of the Endoplasmic Reticulum Stress Response (ERSR) in Human Glioma: qHTS; U87-MG GRP78 promoter luciferase reporter, 16 h; Potency, µM, without a hit: top-dose activation, usual class: activators; actives 0.02% (n = 420,000); AID 602332, 2012; note: potency is the fitted concentration of half-maximal effect; series mostly up to about 76 µM; % of control where 0% means no effect; nearly all actives have a fitted effect of over 35% in size
#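 Stably transfected U87-MG human glioma cells carrying a GRP78-based luminescent sensor were seeded at 1000 cells/well, pin-dosed with compounds and incubated 16 h. Luciferase reagent was then added, and end-point luminescence was read after 10 min at room temperature.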
# D1 antagonist – Antagonist of Human D 1 Dopamine Receptor: qHTS. actives 3.2% (n = 360,000). activity change, negative = inhibition, % at 10 µM. HEK293 TREx D1 cells, calcium flux, dopamine EC80; active compounds read low. D(1A) dopamine receptor (Homo sapiens), P21728; in the data active = activity change below about -30%; note: % is set by controls: 0 for no effect and ±100 for the full control effect
#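 Calcium flux readout: force-coupled, inducible Hek293 Trex D1 line, cells induced overnight at 30 C with tetracycline, dye-loaded 30–90 min at RT. Antagonism scored against EC80 dopamine challenge given 180 s after compound.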
# D1 PAM – Potentiators of Human D1 Dopamine Receptor: qHTS | D(1A) dopamine receptor (Homo sapiens), P21728 | HEK293 TREx D1 cells, calcium flux, dopamine EC20 potentiation | potentiation, % at 10 µM | actives 0.036% (n = 360,000); in the data active = potentiation above about 30%; note: 0% is about no effect
# TRHR enhancer-2 – qHTS for Small Molecule Agonists and Allosteric Enhancers of Human TRH Receptor: Confirmation Screen for Enhancers; activity change, negative = inhibition, % at 46.1 µM; 970 tested, under 10 active; shares compounds with TRHR enhancer-1; TRH receptor cell assay, enhancer confirmation qHTS;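 note: compound effect scored on response to added TRH at EC20 of 10 nM; 0% is about no effect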
# TRHR agonist-2 – qHTS for Small Molecule Agonists and Allosteric Enhancers of Human TRH Receptor: Confirmation Screen for Agonists; shares compounds with TRHR enhancer-1; TRHR-expressing cells, agonist activation read-out; Potency, µM (series often up to 46.1 µM), for inactives: at the top dose activation, actives largely listed as activators; actives 8% (n = 970); note: potency is the fitted concentration of half-maximal effect; 0% is about no effect; nearly all actives have a fitted effect of over 75% in size
# * hit, by the source's call; ? = inconclusive; / = not tested or not shown. Unless noted, calls come from the whole dose curve; as a rule, active = well fitted curve in the direction sought with a large enough effect; inconclusive = small, poorly fitted or top-dose-only effect, or another doubt; inactive = no such curve, though single readings can be large; an effect the other way counts as inactive or inconclusive.
SMILES,TRHR agonist-1,D1 agonist,TRHR enhancer-1,GRP78 ERSR act,D1 antagonist,D1 PAM,TRHR enhancer-2,TRHR agonist-2
CC12CCC(=O)N1C(C(=O)OCC(=O)Nc1sccc1C#N)CS2 (stereo not given),0,4,-4,1%,1,6,/,/
O=Cc1ccc(OCc2ccc3c(c2)OCO3)cc1,26,4,-1,-9%,-15,8,-5,2%
O=C(N/N=C\c1ccc2c(c1)OCO2)c1ccco1,0,0,1,-6%,8,-10,/,/
CCOc1ccc(C(=O)Nc2c3c(nn2-c2ccc(C)cc2)CS(=O)C3)cc1OCC (stereo not given),0,2,42*,-2%,6,-5,-2,0%
Cc1oc(-c2ccccc2)nc1C(=O)OCC(=O)NC(=O)NCC(C)C,0,0,49*,1%,-14,-4,-4,-1%
COc1ccc(S(=O)(=O)N2CCCCC2)cc1NC(=S)Nc1ccccc1,0,2,56*,-2%,-24,-6,-2,1%
CCOCCCNC(=O)c1cc(Sc2ccc(F)cc2)nc2ccccc12,0,4,49*,-5%,4,-4,-7,3%
Cn1nnnc1SCC(=O)NNC(=O)c1ccc(F)cc1,1,2,44*,-3%,-1,6,-6,-1%
CCCN1C(=O)/C(=C/c2ccc(N3CCOCC3)cc2)NC1=S,48*,132*,13,-5%,5,-1,?,16µM*
N#C/C(=C/c1ccc(N2CCOCC2)o1)C(=O)NC1CCCCC1,47*,113*,2,4%,-5,-5,?,21µM*
Cc1ccccc1NC(=O)CN1CCOCC1,0,3,56*,-3%,-2,-3,14,0%
Oc1cc(-c2nc3ccccc3s2)cc2c1OCCN(Cc1cn[nH]c1-c1ccc(Cl)cc1)C2,/,/,/,-2%,/,/,/,/
COc1nnc(-c2ccc(N3CCOCC3)c(NC(=O)c3ccccc3)c2)c2ccccc12,-1,4,-8,-6%,0,5,/,/
CN(CCCn1c(=S)[nH]c2ncccc2c1=O)Cc1ccccc1,-1,3,46*,-3%,-12,-4,3,-1%
COc1ccc(NC2=Nc3ccccc3N[C@@]23C[C@H]2CCCC(=O)N4CC[C@@H](C3)[C@@H]24)cc1,/,/,/,3%,/,/,/,/
COc1ccc(CNC(c2ccccc2)c2ccc(Cl)cc2)cc1 (stereo not given),0,1,-1,-5%,16,-4,/,/
O=C(Cn1cncn1)NCc1ccccc1Br,1,2,-1,-3%,-8,-4,/,/
CN(C(=O)CSc1nncc2ccccc12)c1ccccc1,/,/,/,0%,/,/,/,/
CCCC(C)(C)C(=O)N1CCC1(C)C(=O)NS(=O)(=O)c1ccc(Cl)cc1 (stereo not given),/,/,/,-4%,/,/,/,/
O=C(O)c1ccc(N/N=C/c2ccc(F)c(F)c2)cc1,0,3,47*,-12%,6,-5,-9,-1%
Cc1c(Cl)ccc(S(=O)(=O)N2CCN=C2c2ccccc2)c1Cl,0,3,2,-4%,-16,-6,/,/
COc1cc(/C=C(\C#N)C(=O)NCCc2ccccc2)cc(OC)c1O,56*,73*,12,-2%,16,2,7,21µM*
CC(=O)c1cc2c(cc1NC(=O)CSc1nnc(C3CC3)n1C)OCO2,/,/,/,-6%,/,/,/,/
C[n+]1cn(CC(O)COCc2ccccc2)c2ccccc21 (stereo not given),1,2,53*,1%,3,2,-4,0%
COc1ccccc1NC1=C(Cl)C(=O)N(C2CCCCC2)C1=O,0,1,46*,-2%,-88*,-2,10,4%
SMILES,TRHR agonist-1,D1 agonist,TRHR enhancer-1,GRP78 ERSR act,D1 antagonist,D1 PAM,TRHR enhancer-2,TRHR agonist-2
OCC1(CCc2ccccc2)CCN(Cc2ccccc2Cl)CC1,3,8,60*,-3%,20,-5,-5,5%
COc1ccc(C(C)(C)C)cc1NC(=O)CSc1ncn[nH]1,0,1,-3,1%,6,-4,/,/
O=C(Cn1nnc2ccccc21)C1CC1,0,4,47*,-1%,7,-5,-3,-1%
CCOc1ccccc1-c1c2cc(O)c(=O)cc-2oc2cc(O)c(O)cc12,31*,53*,1,-7%,12,-3,-15,0.73µM*
CC(C)CCNC(=O)NC(=O)CSc1ccc(S(=O)(=O)N2CCOCC2)cn1,-1,0,63*,1%,14,4,13,-1%
Clc1ccc(Oc2cnns2)cc1Cl,0,4,44*,-1%,-4,-8,6,1%
CCCCN(Cc1cc2cc(OC)ccc2[nH]c1=O)S(=O)(=O)c1ccc(C)cc1,0,1,2,-5%,6,-6,/,/
CCOC(=O)C1=C(C)OC(N)=C(C(=O)OCC)C1c1ccncc1 (stereo not given),0,0,-9,-3%,0,0,/,/
Cc1cccc(NC(=O)c2c(Br)sc3c2CCCC3)c1,0,0,-9,1%,-27,-2,/,/
N#Cc1ccccc1S(=O)(=O)N1CCN(C(=O)C2COc3ccccc3O2)CC1 (stereo not given),0,1,54*,11%,-1,8,-10,?
CCC(=O)N(C)C[C@@H]1Oc2ncc(Br)cc2C(=O)N([C@H](C)CO)C[C@H]1C,/,/,/,-5%,/,/,/,/
O=C(c1ccc2ccccc2c1)N1CCN(c2ccc([N+](=O)[O-])c(N3CCOCC3)c2)CC1,-1,1,1,0%,-21,-1,/,/
Cc1ccc(CNc2nc3ccc(Cl)cc3n3nnnc23)cc1,1,0,0,-3%,-10,-1,/,/
